# Test results taken from PubChem BioAssay (EPA / NIEHS).
# Results filed as inconclusive are left out. Activity calls are given as the source filed them. Rule for the calls: active = hit-call score of the fitted dose curve at least 0.9, where 1 is the maximum; inconclusive = response in the unintended direction; inactive = score below 0.9.
# What was measured:
# [1] = target: Estrogen receptor (Homo sapiens) + Estrogen receptor beta (Homo sapiens) (UniProt P03372+Q92731); experiment: OT_ER_ERaERb_1440: Odyssey Thera (OT) 24-hour HEK293T Protein-Complementation Assay for Estrogen Receptor-alpha/-beta Homodimer (AID 2283356);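 note: heteromer of ER alpha and ER beta binding domains; hits raise reporter fluorescence and both agonists and antagonists give an increase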
# Summary of the method: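 Readout: mean fluorescence intensity in nucleus (agonists) or nucleus plus cytoplasm (antagonists), read by laser scanning cytometer after 24 h compound exposure of HEK293T cells carrying ERα/ERβ LBD fragment-complementation constructs; DMSO baseline.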
# [2] = target: rat Mineralocorticoid Receptor (MR), Nr3c2 (gene 25672) (UniProt P22199); experiment: NVS_NR_rMR: NovaScreen (NVS) Nuclear Receptor Binding Assay for rat Mineralocorticoid Receptor (MR) (AID 2283355)
# Summary of the method: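 Adrenalectomized rat brain supernatant was dosed with test chemical, then radioligand binding was measured by scintillation counting at 24 h. Initial testing ran in duplicate at 25 uM, followed by concentration series for actives.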
# [3] = target: Estrogen receptor beta (Homo sapiens) (UniProt Q92731); experiment: OT_ER_ERbERb_0480: Odyssey Thera (OT) 8-hour HEK293T Protein-Complementation Assay for Estrogen Receptor-beta/-beta Homodimer (AID 2283357);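 note: active means signal gain over DMSO baseline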
# Summary of the method: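 Cells (HEK293T, stable ER-beta LBD PCA pair) are treated 8 hours, fixed and Draq5-stained; signal is fluorescence intensity increase relative to vehicle, fitted in the gain direction.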
# [4] = target: Retinoic acid receptor alpha (Homo sapiens) (UniProt P10276); experiment: NVS_NR_hRAR_Antagonist: NovaScreen (NVS) Nuclear Receptor Binding Assay for human Retinoic Acid Alpha Receptor Antagonism (RAR) (AID 2283358)
# Summary of the method: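 TR-FRET, cell-free, antagonist format; 2 h incubation after dosing; DMSO = baseline; signal loss fitted; 25 uM duplicate primary, then conc. series.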
# [5] = target: Peroxisome proliferator-activated receptor gamma (Homo sapiens) (UniProt P37231); experiment: NVS_NR_hPPARg: NovaScreen (NVS) Nuclear Receptor Binding Assay for human Peroxisome Proliferator-activated Receptor gamma (PPARg) (AID 2283370)
# Summary of the method: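 FP read-out, 2 h post-dose, cell-free extracted receptor protein. Signal loss vs DMSO negative control = binding activity. Single-conc duplicate HTS at 25 uM; concentration-response follow-up for actives.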
# [6] = target: Androgen Receptor/SRC-1 Co-activator, AR (gene 367) (UniProt P10275); experiment: OT_AR_ARSRC1_0960: Odyssey Thera (OT) 16-hour HEK293T Protein-Complementation Assay for Androgen Receptor/SRC-1 Co-activator (AID 2283353);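 note: actives raise the signal above DMSO so potency reflects increased AR and SRC-1 complex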
# Summary of the method: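 Interaction of AR with SRC-1 was followed by YFP fragment complementation in HEK293T cells after 16 h of dosing. Gain of nuclear-over-cytoplasmic 488 nm fluorescence against DMSO controls defined activity.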
# [7] = target: Androgen Receptor/SRC-1 Co-activator, AR (gene 367) (UniProt P10275); experiment: OT_AR_ARSRC1_0480: Odyssey Thera (OT) 8-hour HEK293T Protein-Complementation Assay for Androgen Receptor/SRC-1 Co-activator (AID 2283354);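 note: hits raise the complementation signal above DMSO so AC50 marks enhancers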
# Summary of the method: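 Measures AR/SRC-1 binding by Venus YFP fragment complementation in HEK293T stable lines at 8 h post-dose. Imaging quantifies the 488nm nucleus/cytoplasm ratio in ≥400 cells; DMSO defines baseline.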
# [8] = target: Glucocorticoid receptor (Homo sapiens) (UniProt P04150); experiment: NVS_NR_hGR: NovaScreen (NVS) Nuclear Receptor Binding Assay for human Glucocorticoid Receptor (GR) (AID 2283363);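 for AC50: activity is loss of specific radioligand binding signal relative to DMSO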
# Summary of the method: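 Competitive displacement of a labelled ligand was measured on cell-free receptor preparations after 16 h exposure. Initial testing used 25 uM in duplicate with plate controls; confirmed actives went into concentration series.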
# [9] = target: guinea pig Sigma Receptor, Non-selective Binding, SIGMAR1 (gene 100135589) (UniProt Q60492); experiment: NVS_OR_gSIGMA_NonSelective: NovaScreen (NVS) Nuclear Receptor Binding Assay for guinea pig Sigma Receptor, Non-selective Binding (AID 2283367)
# Summary of the method: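 gp brain membr., radioligand displacement, 1 h, filtration + scint. counting; DMSO = baseline; 25 uM x2 primary, conc.-response confirm.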
# [10] = target: Nuclear receptor subfamily 1 group I member 2 (Homo sapiens) (UniProt O75469); experiment: NVS_NR_hPXR: NovaScreen (NVS) Nuclear Receptor Binding Assay for human Pregnane X Receptor (PXR) (AID 2283365);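 note: a drop in FRET signal versus DMSO baseline means the compound binds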
# Summary of the method: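 TR-FRET signal read at 2 h in a cell-free human PXR binding format. DMSO served as negative control and baseline; activity scored as signal loss. Single-concentration duplicate screen (25 uM), then concentration-response follow-up.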
# [11] = tested on: guinea pig Dopamine Transporter (DAT), gene 100714898; experiment: NVS_TR_gDAT: NovaScreen (NVS) Transporter Assay for guinea pig Dopamine Transporter (DAT) (AID 2283369);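 note: active compounds lower bound radioligand signal relative to DMSO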
# Summary of the method: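 Cell-free striatal membrane prep (guinea pig), 2 h exposure, filtration + scintillation readout of radioligand binding. Single-point 25 uM duplicate; actives rerun singleton, top conc 50 uM.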
# [12] = tested on: rat Norepinephrine Transporter (NET), gene 83511; experiment: NVS_TR_rNET: NovaScreen (NVS) Transporter Assay for rat Norepinephrine Transporter (NET) (AID 2283373)
# Summary of the method: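 Rat forebrain membranes; radioligand binding measured by filter-based scintillation counting 1 hour after dosing. Loss of specific binding versus DMSO baseline scored; primary screen in duplicate at 25 uM, actives followed up in concentration series.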
# [13] = target: human Dopamine Transporter (DAT), SLC6A3 (gene 6531) (UniProt Q01959); experiment: NVS_TR_hDAT: NovaScreen (NVS) Transporter Assay for human Dopamine Transporter (DAT) (AID 2283374);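 note: activity means loss of bound radioligand signal relative to DMSO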
# Summary of the method: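 Test chemicals were first screened in duplicate at 25 uM, with actives retested as concentration series. Displacement of a specific radioligand from cell-free human dopamine transporter was measured after 1 h by filtration and scintillation counting.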
# [14] = target: rat Serotonin Transporter (SERT), Slc6a4 (gene 25553) (UniProt P31652); experiment: NVS_TR_rSERT: NovaScreen (NVS) Transporter Assay for rat Serotonin Transporter (SERT) (AID 2283375)
# Summary of the method: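 Radioligand displacement, filter scintillation readout; rat forebrain membrane prep, 1 h post-dose. Single-conc 25 uM duplicate screen, then concentration-response on actives. Loss of signal vs DMSO baseline.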
# [15] = target: human Norepinephrine Transporter (NET), SLC6A2 (gene 6530) (UniProt P23975); experiment: NVS_TR_hNET: NovaScreen (NVS) Transporter Assay for human Norepinephrine Transporter (NET) (AID 2283377);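 note: cell-free membrane protein extracted from CHO cells expressing human NET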;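 for AC50: displacement of radioligand from human NET seen as loss of scintillation signal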
# Summary of the method: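 Scintillation counts of filter-retained radioligand served as the readout, taken 1 h post-dosing in a cell-free CHO-derived system. Test chemicals ran first at 25 uM in duplicate; confirmed hits were retested across concentrations.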
# [16] = target: human Serotonin Transporter (SERT), SLC6A4 (gene 6532) (UniProt P31645); experiment: NVS_TR_hSERT: NovaScreen (NVS) Transporter Assay for human Serotonin Transporter (SERT) (AID 2283372)
# Summary of the method: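 Radioligand binding to native SERT in human platelet membranes, read by filter-based scintillation counting 1 h after dosing. Primary screen in duplicate at 25 uM; actives followed up in concentration series; loss of signal versus DMSO baseline.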
# [17] = target: rat Androgen Receptor (AR), Ar (gene 24208) (UniProt P15207); experiment: NVS_NR_rAR: NovaScreen (NVS) Nuclear Receptor Binding Assay for rat Androgen Receptor (AR) (AID 2283366)
# Summary of the method: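 Cell-free radioligand binding on extracts of prostate from testosterone-pretreated rats, read by filter-based scintillation counting 18 h after dosing. Loss of bound signal fitted positively versus DMSO; primary screen in duplicate at 25 uM, actives followed up in concentration series.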
# Chain of Estrogen receptor (Homo sapiens) + Estrogen receptor beta (Homo sapiens) (P03372 whole entry, looked up, the tested form may be a part): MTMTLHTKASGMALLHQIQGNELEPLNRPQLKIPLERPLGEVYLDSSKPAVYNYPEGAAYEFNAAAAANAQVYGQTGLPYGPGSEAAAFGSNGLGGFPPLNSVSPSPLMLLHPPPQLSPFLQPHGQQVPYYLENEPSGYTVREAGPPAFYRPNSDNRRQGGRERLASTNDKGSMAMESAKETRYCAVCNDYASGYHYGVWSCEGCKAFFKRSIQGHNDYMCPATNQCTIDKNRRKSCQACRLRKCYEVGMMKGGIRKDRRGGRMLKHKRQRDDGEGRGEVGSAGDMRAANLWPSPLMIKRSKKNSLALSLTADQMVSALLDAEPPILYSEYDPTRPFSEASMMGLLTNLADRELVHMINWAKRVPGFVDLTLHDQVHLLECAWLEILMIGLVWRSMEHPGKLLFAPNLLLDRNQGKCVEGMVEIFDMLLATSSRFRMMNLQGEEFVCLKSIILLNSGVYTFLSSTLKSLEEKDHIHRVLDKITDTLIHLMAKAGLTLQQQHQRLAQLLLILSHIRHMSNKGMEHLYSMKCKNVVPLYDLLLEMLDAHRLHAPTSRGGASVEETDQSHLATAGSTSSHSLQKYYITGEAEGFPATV
# Chain of Estrogen receptor (Homo sapiens) + Estrogen receptor beta (Homo sapiens) (Q92731 whole entry, looked up, the tested form may be a part): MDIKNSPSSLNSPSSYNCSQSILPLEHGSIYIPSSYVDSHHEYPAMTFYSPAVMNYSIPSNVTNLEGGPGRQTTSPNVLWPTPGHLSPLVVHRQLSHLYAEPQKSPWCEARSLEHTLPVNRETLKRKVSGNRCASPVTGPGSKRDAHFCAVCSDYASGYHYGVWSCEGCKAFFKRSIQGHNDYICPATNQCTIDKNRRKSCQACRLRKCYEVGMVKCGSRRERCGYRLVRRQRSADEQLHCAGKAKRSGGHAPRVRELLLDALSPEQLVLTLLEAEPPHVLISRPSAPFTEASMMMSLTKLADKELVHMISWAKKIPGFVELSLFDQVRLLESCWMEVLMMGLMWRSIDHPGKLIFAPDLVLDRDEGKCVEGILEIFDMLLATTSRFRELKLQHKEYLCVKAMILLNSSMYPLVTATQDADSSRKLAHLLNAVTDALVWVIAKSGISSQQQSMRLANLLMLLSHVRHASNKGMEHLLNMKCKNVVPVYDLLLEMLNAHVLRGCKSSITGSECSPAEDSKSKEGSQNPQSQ
# Chain of Nuclear receptor subfamily 1 group I member 2 (Homo sapiens) (O75469 whole entry, looked up): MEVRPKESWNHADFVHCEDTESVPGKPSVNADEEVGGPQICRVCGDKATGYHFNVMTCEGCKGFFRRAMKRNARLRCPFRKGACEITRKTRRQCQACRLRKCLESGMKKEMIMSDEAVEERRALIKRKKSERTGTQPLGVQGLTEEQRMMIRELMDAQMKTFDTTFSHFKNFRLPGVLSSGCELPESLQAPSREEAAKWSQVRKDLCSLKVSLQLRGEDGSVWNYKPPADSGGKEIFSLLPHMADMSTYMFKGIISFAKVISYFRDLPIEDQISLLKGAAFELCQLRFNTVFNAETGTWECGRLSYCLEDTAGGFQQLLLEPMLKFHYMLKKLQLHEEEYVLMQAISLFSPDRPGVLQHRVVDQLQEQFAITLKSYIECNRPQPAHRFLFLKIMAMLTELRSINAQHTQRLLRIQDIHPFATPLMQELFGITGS
# Chain of rat Serotonin Transporter (SERT), Slc6a4 (gene 25553) (P31652 whole entry, looked up): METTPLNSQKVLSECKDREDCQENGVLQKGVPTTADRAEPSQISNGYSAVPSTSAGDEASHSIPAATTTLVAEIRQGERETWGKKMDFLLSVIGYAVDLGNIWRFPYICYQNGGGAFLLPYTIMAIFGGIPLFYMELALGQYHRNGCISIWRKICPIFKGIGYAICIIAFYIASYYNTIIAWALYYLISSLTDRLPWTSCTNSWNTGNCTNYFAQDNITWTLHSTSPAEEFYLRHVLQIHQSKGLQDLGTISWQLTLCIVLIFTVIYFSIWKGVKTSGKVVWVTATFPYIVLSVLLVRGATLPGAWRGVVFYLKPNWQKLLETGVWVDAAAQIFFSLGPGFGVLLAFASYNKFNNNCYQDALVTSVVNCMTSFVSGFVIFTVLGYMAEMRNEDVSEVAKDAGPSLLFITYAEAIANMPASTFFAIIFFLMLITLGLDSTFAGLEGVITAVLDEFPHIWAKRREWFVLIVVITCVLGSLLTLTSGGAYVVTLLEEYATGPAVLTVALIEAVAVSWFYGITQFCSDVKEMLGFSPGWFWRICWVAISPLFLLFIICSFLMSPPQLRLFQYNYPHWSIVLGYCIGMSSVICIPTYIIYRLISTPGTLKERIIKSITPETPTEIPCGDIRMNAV
# Chain of Androgen Receptor/SRC-1 Co-activator, AR (gene 367) (P10275 whole entry, looked up, the tested form may be a part): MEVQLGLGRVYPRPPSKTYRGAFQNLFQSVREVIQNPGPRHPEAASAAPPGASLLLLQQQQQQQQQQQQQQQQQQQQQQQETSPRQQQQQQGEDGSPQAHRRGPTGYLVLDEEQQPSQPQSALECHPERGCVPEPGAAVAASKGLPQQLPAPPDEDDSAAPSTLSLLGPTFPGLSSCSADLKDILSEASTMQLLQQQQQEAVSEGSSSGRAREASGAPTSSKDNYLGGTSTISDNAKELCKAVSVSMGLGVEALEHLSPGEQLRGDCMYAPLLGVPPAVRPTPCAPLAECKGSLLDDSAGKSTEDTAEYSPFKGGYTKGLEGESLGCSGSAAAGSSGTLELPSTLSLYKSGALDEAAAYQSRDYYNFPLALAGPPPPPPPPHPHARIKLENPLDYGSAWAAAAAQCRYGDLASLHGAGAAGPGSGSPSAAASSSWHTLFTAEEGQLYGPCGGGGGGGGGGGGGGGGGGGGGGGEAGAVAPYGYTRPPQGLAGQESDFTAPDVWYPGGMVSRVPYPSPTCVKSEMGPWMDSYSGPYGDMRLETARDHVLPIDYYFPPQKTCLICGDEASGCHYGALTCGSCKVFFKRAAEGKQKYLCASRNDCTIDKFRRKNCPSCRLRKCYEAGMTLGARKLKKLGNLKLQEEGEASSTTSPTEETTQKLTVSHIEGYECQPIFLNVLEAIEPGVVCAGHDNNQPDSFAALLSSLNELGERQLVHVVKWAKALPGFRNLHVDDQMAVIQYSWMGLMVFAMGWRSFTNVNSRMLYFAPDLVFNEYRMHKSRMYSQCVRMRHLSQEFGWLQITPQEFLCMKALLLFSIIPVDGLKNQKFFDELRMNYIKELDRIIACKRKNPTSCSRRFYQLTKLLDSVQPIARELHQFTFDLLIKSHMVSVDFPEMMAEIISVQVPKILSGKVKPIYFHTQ
# Chain of human Dopamine Transporter (DAT), SLC6A3 (gene 6531) (Q01959 whole entry, looked up): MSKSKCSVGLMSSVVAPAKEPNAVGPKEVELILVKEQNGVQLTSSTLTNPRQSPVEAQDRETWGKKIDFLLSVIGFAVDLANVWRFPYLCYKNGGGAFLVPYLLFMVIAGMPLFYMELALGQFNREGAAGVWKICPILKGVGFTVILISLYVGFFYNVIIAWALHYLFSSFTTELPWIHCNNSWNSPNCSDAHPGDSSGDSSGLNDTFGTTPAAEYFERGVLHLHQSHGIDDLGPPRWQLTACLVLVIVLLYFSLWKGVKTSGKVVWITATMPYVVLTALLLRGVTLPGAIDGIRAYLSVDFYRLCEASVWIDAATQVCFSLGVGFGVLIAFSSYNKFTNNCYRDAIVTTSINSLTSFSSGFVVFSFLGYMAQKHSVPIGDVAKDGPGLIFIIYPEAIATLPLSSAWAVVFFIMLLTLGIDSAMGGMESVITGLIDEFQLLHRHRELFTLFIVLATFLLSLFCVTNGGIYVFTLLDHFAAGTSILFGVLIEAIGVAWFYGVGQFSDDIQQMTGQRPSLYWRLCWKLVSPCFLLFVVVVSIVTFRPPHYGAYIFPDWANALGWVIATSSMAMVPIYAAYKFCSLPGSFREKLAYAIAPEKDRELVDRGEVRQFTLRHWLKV
# Chain of human Norepinephrine Transporter (NET), SLC6A2 (gene 6530) (P23975 whole entry, looked up): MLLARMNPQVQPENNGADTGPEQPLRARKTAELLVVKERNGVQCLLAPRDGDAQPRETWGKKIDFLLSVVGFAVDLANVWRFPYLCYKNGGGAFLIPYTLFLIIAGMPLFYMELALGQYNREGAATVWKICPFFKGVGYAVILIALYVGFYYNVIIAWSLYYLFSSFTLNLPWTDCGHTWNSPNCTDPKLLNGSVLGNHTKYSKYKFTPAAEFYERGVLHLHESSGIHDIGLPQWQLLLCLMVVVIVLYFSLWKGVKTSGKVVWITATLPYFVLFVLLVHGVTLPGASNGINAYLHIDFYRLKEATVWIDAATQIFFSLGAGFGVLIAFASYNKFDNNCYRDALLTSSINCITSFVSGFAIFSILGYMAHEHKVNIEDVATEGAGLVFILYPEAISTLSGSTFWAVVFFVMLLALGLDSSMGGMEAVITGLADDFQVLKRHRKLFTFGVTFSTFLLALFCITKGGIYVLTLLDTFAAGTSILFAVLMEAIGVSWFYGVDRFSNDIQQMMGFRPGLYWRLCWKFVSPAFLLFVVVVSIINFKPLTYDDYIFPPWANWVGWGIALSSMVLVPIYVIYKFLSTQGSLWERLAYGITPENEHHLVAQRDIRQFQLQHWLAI
# Chain of Estrogen receptor beta (Homo sapiens) (Q92731 whole entry, looked up, the tested form may be a part): as the sequence (Q92731 whole entry, looked up, the tested form may be a part) above
# Chain of guinea pig Sigma Receptor, Non-selective Binding, SIGMAR1 (gene 100135589) (Q60492 whole entry, looked up): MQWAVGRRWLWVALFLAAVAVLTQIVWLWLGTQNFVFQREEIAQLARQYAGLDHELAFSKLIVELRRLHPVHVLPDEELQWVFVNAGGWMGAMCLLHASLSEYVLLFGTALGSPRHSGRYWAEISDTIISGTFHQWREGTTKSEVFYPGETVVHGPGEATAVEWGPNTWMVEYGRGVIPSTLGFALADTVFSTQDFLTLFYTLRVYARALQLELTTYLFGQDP
smiles,measurement,setting,value
CC1(C)C(=O)NC(=O)N1CO,outcome,[1],inactive
O=C(O)CC(O)(CC(=O)O)C(=O)O,outcome,[2],inactive
same,outcome,[1],inactive
same,outcome,[3],inactive
same,outcome,[4],inactive
same,outcome,[5],inactive
CC1=C(C)S(=O)(=O)CCS1(=O)=O,outcome,[6],inactive
same,outcome,[7],inactive
CCCCc1nc2cccnc2n1Cc1ccc(-c2ccccc2-c2nnn[nH]2)cc1,outcome,[1],inactive
same,outcome,[3],inactive
same,outcome,[8],inactive
same,AC50,[5],4.96 µM (active)
Cc1ccc(C(C)(C)C)c(O)c1,AC50,[1],33.9 µM (active)
same,AC50,[3],13.2 µM (active)
CCCCCCCCCC[N+](C)(C)[O-],outcome,[6],inactive
same,outcome,[7],inactive
same,outcome,[1],inactive
same,outcome,[3],inactive
same,AC50,[9],3.09 µM (active)
O=C(NS(=O)(=O)/C=C/c1cccs1)c1ccc(F)cc1Br,outcome,[6],inactive
same,outcome,[1],inactive
same,outcome,[3],inactive
same,AC50,[5],40.7 µM (active)
COc1ccc(C(=O)Nc2nc3ccccc3c(NCc3ccccc3)c2C#N)cc1,outcome,[1],inactive
same,outcome,[3],inactive
same,outcome,[10],inactive
CS(=O)(=O)c1ccc([C@@H](C[C@H]2CCC(=O)C2)C(=O)Nc2cnccn2)cc1Cl,outcome,[1],inactive
same,outcome,[3],inactive
O=C1CCCCC1,outcome,[6],inactive
same,outcome,[7],inactive
same,outcome,[1],inactive
same,outcome,[3],inactive
CCc1nc(N)nc(N)c1-c1ccc(Cl)cc1,outcome,[1],inactive
same,outcome,[3],inactive
same,AC50,[9],2.45 µM (active)
same,AC50,[11],1.18 µM (active)
same,outcome,[5],inactive
same,AC50,[12],6.82 µM (active)
same,AC50,[13],0.754 µM (active)
same,AC50,[14],9.78 µM (active)
same,AC50,[15],2.23 µM (active)
O=Cc1ccccc1C=O,AC50,[6],75.3 µM (active)
same,AC50,[7],66.1 µM (active)
same,outcome,[1],inactive
same,outcome,[3],inactive
same,AC50,[8],6.78 µM (active)
same,AC50,[15],7.28 µM (active)
Nc1nc(=S)c2[nH]cnc2[nH]1,outcome,[6],inactive
same,outcome,[7],inactive
same,outcome,[1],inactive
same,outcome,[3],inactive
same,outcome,[15],inactive
CCCCCCC(CCCCCCCCCCC(=O)OCC(COC(C)=O)OC(C)=O)OC(C)=O (centres undefined),outcome,[1],inactive
same,outcome,[3],inactive
same,outcome,[5],inactive
C#CC(O)C(CC)CCCC (centres undefined),AC50,[6],72.6 µM (active)
same,AC50,[7],93.7 µM (active)
same,outcome,[3],inactive
CCCCCCCC(=O)OC,outcome,[1],inactive
same,outcome,[3],inactive
CCCCCCCCCCCCCCOS(=O)(=O)O,outcome,[1],inactive
same,outcome,[3],inactive
same,AC50,[8],2.14 µM (active)
same,AC50,[10],7.25 µM (active)
same,AC50,[5],1.78 µM (active)
same,AC50,[13],41 µM (active)
same,AC50,[15],37.7 µM (active)
CCC(C)N(C)C(=O)c1cc2ccccc2c(-c2ccccc2Cl)n1 (centres undefined),AC50,[6],26 µM (active)
same,outcome,[7],inactive
same,outcome,[1],inactive
same,outcome,[3],inactive
same,AC50,[9],6.44 µM (active)
same,AC50,[5],5.15 µM (active)
same,AC50,[15],6.81 µM (active)
COc1ccc(OC(F)(F)F)cc1CN[C@H]1CCCN[C@H]1c1ccccc1,outcome,[1],inactive
same,AC50,[10],7.41 µM (active)
same,AC50,[9],15.8 µM (active)
same,AC50,[11],11.9 µM (active)
same,AC50,[16],12.5 µM (active)
same,AC50,[12],8.18 µM (active)
same,AC50,[14],11.7 µM (active)
same,AC50,[15],11.1 µM (active)
NC(=Nc1ccccc1)Nc1ccccc1,outcome,[1],inactive
same,outcome,[3],inactive
same,AC50,[9],0.646 µM (active)
same,outcome,[12],inactive
same,outcome,[15],inactive
Cc1cc(SC2=C(O)C[C@@](CCc3ccc(N)cc3)(C(C)C)OC2=O)c(C(C)(C)C)cc1CO,outcome,[6],inactive
same,outcome,[7],inactive
same,outcome,[9],inactive
same,outcome,[11],inactive
same,outcome,[13],inactive
same,outcome,[14],inactive
C=CCCCCCCCCCCCC,outcome,[6],inactive
same,outcome,[7],inactive
same,outcome,[3],inactive
O=C(N[C@@H](c1ccccc1)[C@@H]1CCCCN1)c1cccc(C(F)(F)F)c1Cl,outcome,[2],inactive
same,outcome,[1],inactive
same,outcome,[3],inactive
same,AC50,[11],25 µM (active)
same,AC50,[16],9.57 µM (active)
same,AC50,[13],12.2 µM (active)
same,AC50,[14],7.98 µM (active)
same,AC50,[15],8.04 µM (active)
Cc1c(C)c2c(c(C)c1O)CCC(C)(COc1ccc(CC3SC(=O)NC3=O)cc1)O2 (centres undefined),AC50,[6],27.4 µM (active)
same,outcome,[7],inactive
same,outcome,[1],inactive
same,outcome,[3],inactive
same,outcome,[17],inactive
same,AC50,[9],35 µM (active)
Cc1ccc(-c2cc(C(F)(F)F)nn2-c2ccc(S(N)(=O)=O)cc2)cc1,AC50,[6],33.7 µM (active)
same,AC50,[7],72.6 µM (active)
same,outcome,[17],inactive
same,AC50,[15],6.38 µM (active)
CCCCCCCCCCCCCCCCO,outcome,[1],inactive
CCOCCOCCO,outcome,[6],inactive
same,outcome,[7],inactive
same,outcome,[5],inactive
OCC(CO)n1cnc(-c2ccc(F)cc2)c1-c1ccnc(Oc2ccccc2)n1,outcome,[1],inactive
same,outcome,[3],inactive
CC(C)OC(=O)C(C)(C)Oc1ccc(C(=O)c2ccc(Cl)cc2)cc1,AC50,[6],34.4 µM (active)
same,outcome,[7],inactive
same,outcome,[1],inactive
same,outcome,[3],inactive
same,AC50,[10],41.2 µM (active)
same,outcome,[13],inactive
CN(C)C(=O)NC1(c2ccccc2)CCN(CCC[C@]2(c3ccc(Cl)c(Cl)c3)CCCN(C(=O)c3ccccc3)C2)CC1,AC50,[1],2.97 µM (active)
same,outcome,[3],inactive
same,AC50,[11],0.596 µM (active)
same,AC50,[12],3.55 µM (active)
same,AC50,[13],0.418 µM (active)
same,AC50,[15],0.124 µM (active)
CN(C)CCCN(C)CCCN(C)C,outcome,[1],inactive
same,outcome,[3],inactive
